# Assay outcomes from PubChem BioAssay.
# Only some compounds are listed: those with a hit (about 4.8% of all), similar ones and a draw of the others.
# hgDAF12 agonist – agonists of H. glycines DAF-12 nuclear receptor; HEK293 GAL4-hgDAF12 UAS-luciferase reporter, agonist luminescence; normalized to butyrate control; activation, % at 6.8 µM; actives 1.8% (n = 370,000); AID 687014;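 active = activation above a cutoff set at the mean of all screened compounds plus 3 SD, cut at about 10% in these data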;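 note: 0% = DMSO wells and 100% = sodium butyrate wells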
# DAX1 inh-1 – blocks DAX1 repression of SF-1 activated StAR promoter; HEK293T StAR-luciferase reporter, SF-1/DAX-1 repression relief; inhibition, % at 6.8 µM; actives 1.1% (n = 370,000);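 active = inhibition above the mean over all tested compounds plus 3 SD, cut at about 3.6% in these data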;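 note: 0% = DAX-1 cells with DMSO and 100% = cells lacking DAX-1 with DMSO; higher inhibition means more luminescence from relief of DAX-1 repression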
# DAX1 inh-2 – NR0B1 (DAX1) inhibition. HEK293 Gal4-DAX1 luciferase reporter, luminescence. actives 0.99% (n = 340,000). P51843. inhibition, % at 6.75 µM. AID 504766;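 active = inhibition above the mean over all tested compounds plus 3 SD, cut at about 4.2% in these data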;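 note: 0% = DAX1-transfected cells with DMSO and 100% = empty-vector control cells with DMSO; inhibition shows as a rise in luminescence from relieved DAX1 repression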
# Target sequence (P51843 207-470 limits assumed): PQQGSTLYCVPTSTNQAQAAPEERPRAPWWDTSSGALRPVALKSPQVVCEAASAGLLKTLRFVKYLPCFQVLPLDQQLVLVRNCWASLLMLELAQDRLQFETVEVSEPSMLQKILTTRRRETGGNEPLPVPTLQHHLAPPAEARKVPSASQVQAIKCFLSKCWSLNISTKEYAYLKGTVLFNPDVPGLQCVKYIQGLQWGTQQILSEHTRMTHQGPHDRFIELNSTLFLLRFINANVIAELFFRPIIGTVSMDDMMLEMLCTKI
# SMARCA2 activ – SMARCA2 function activation, primary screen. MG213 cells, MMTV-luciferase reporter, dexamethasone, overnight. activation, % at 9.1 µM. actives 1% (n = 370,000). AID 652017; in the data active = activation above about 7.8%;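 note: 0% = vehicle wells and 100% = reference activator wells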
# hcDAF-12 act – H. contortus DAF-12 activation, primary screen; HEK293 hcDAF-12 lit1-tk-luc reporter, luminescence; 0% DMSO, 100% Δ7-dafachronic acid; activation, % at 6.8 µM; actives 1.4% (n = 370,000); AID 652067;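 active = activation above the mean of all tested compounds plus 3 SD, cut at about 5.5% in these data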;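 note: 100% = response to 3 µM Δ7-dafachronic acid high control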
# ssDAF-12 act – S. stercoralis DAF-12 activation, primary screen | HEK293 ssDAF-12/GRIP1 lit1-tk-luc reporter, luminescence; % of 3 µM dafachronic acid response | activation, % at 6.8 µM | actives 1% (n = 370,000);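 active = activation above the mean over all tested compounds plus 3 SD, cut at about 0.9% in these data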;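 note: 0% = DMSO-only wells and 100% = 3 µM delta7-dafachronic acid wells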
# LXRb hcDAF ctr – LXR-beta agonism as hcDAF-12 counter-screen | shares compounds with hcDAF-12 act | activation, % at 6.8 µM | HEK293 Gal4-LXR tk-luc reporter, luminescence, 24 h; normalized: DMSO 0%, positive control 100% | 3,400 tested, under 10 active;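 active = mean percent activation of the reporter above a cutoff set as the average over tested compounds plus their standard deviation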
# hcDAF12 ag – confirmation of H. contortus DAF-12 agonists | shares compounds with hcDAF-12 act | HEK293 hcDAF-12 lit1-tk-luc reporter, luminescence; % of Δ7-dafachronic acid response | activation, % at 6.8 µM | actives 61% (n = 3,400) | AID 743032;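 active = mean activation across triplicate tests above the threshold derived from the earlier primary screen, cut at about 5.5% in these data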;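 note: 0% = DMSO only wells and 100% = 3 µM Δ7-dafachronic acid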
# The depositor's hits bear a star; · = no result shown.
SMILES,hgDAF12 agonist,DAX1 inh-1,DAX1 inh-2,SMARCA2 activ,hcDAF-12 act,ssDAF-12 act,LXRb hcDAF ctr,hcDAF12 ag
CCC(C)[C@H](NC(=O)[C@H](CC(C)C)NC(=O)OC(C)(C)C)C(=O)N[C@@H](Cc1ccccc1)C(=O)OC (some centres not stated),2,0,·,-1,0,-1,·,·
O=C(CSc1nc2sc3c(c2c(=O)n1-c1ccc(Cl)cc1)CCC3)Nc1ccc(C(=O)O)cc1,0,1,·,-2,7.9*,-1,0,2
COc1ccc(/C=C2\C(=O)NC(=S)N2C(=O)c2ccc(C)cc2)cc1,8,2,1,1,7.4*,0,0,1
COc1ccccc1NC(=O)c1oc2ccccc2c1C,9,-1,3,4,7.0*,2.2*,0,6.7*
COc1ccc(-c2nnc(SCC(=O)Nc3ccc(Oc4ccccc4)cc3)n2Cc2ccco2)cc1,1,-2,·,-4,0,-1,·,·
Cc1ccc(C2=Nc3ccccc3N=C(C(Cl)Cl)C2)cc1,19*,3.8*,-1,0,17*,2.8*,1,9.9*
COc1c(F)c(F)c(C(=O)Nc2ccccc2N2CCN(C(C)=O)CC2)c(F)c1F,1,-1,0,1,3,0,·,·
C[C@H](O)[C@@H]1CN2CCc3c([nH]c4c(-c5ccccc5)cccc34)[C@@H]2C[C@@H]1N(C)C(=S)Nc1ccc(C#N)cc1,-1,0,·,-4,-1,-1,·,·
COc1ccccc1NC(=O)CSCc1nc2ccccc2[nH]1,2,0,-1,2,7.0*,-1,0,4
O=C(Nc1cccc([N+](=O)[O-])c1)c1cnccn1,-2,0,-1,-1,-2,-1,·,·
Cc1cc(C)cc(C(=O)OCCN(C)C2CN(Cc3cn(Cc4cccc(F)c4)nn3)S(=O)(=O)C2)c1 (configuration not stated),-2,-1,·,-3,-2,-2,·,·
COc1ccccc1NC(=O)/C=C\C(=O)O,0,0,-1,-1,7.3*,0,0,0
C/C(=N\Nc1nc2c(s1)CCCC2)c1ccccc1,6,2,3,3,7.4*,1.4*,1,11*
CCOC(=O)c1c(C)[nH]c(/C(C)=N/NC(=O)c2cccnc2)c1C,1,1,3,1,2,0,·,·
CCOC(=O)c1c(C)oc2c1c(C(c1ccccc1)N1CCOCC1)c(O)c1ccccc12 (configuration not stated),13*,4.0*,4.2*,4,11*,1.0*,1,7.3*
Cc1sc2nc(CN3CCCC3)nc(NCc3ccncc3)c2c1C,-2,0,0,4,-1,-1,·,·
CCc1ccc(C(=O)Cn2ccsc2=N)cc1,20*,3,3,5,19*,2.1*,2,12*
CCc1ccc2c(c1)C(=O)c1ccccc1C2=O,11*,1,0,4,8.0*,2.5*,1,9.8*
CCOCCCNC(=O)c1cc2c(=O)n3cccc(C)c3nc2s1,1,0,0,2,12*,0,0,3
c1ccc(-c2ccc(-c3ccccn3)s2)nc1,13*,2,4.7*,7,15*,3.8*,1,13*
CC(C)CNc1cccc2c1S(=O)(=O)N(Cc1cn(Cc3ccc(C(F)(F)F)cc3)nn1)Cc1ccccc1O2,2,0,·,-4,-1,-1,·,·
Nc1ccc(C#Cc2ccccc2)cc1,-1,-1,1,-7,-2,-2,·,·
COc1ccc(-n2cc(C(=O)c3ccc4ccccc4c3O)cn2)cc1,1,0,0,-1,2,0,·,·
O=C(CCS(=O)(=O)c1ccccc1)Nc1cc(Cl)ccc1F,-3,-1,·,0,-1,-1,·,·
COc1cccc(C(=O)Nc2ccc(NC(=O)C3C4C=CC(C4)C3C(=O)O)cc2)c1 (configuration not stated),11*,3,0,3,12*,1.0*,0,3
SMILES,hgDAF12 agonist,DAX1 inh-1,DAX1 inh-2,SMARCA2 activ,hcDAF-12 act,ssDAF-12 act,LXRb hcDAF ctr,hcDAF12 ag
COc1ccc(-c2ccccc2C2Cc3nnccc3CN2)cc1 (configuration not stated),1,0,·,3,-2,-1,·,·
COc1ccccc1CCn1cnc(-c2cccc(Br)c2)c1C(C)C,-3,-3,·,-9,-3,-2,·,·
COCCNC(=O)CN1C(=O)NC2(CCOc3ccccc32)C1=O (configuration not stated),0,0,0,-1,7.2*,-1,0,4
CCOc1cc(/C=C2\N=C(C)OC2=O)cc(Br)c1OCC(=O)OC,-1,0,0,5,6.7*,1,0,2
CC(C)NC(=O)c1ccc2c3n(nc2c1)-c1ccccc1CO3,9,3,-4,4,6.9*,0,2,8.1*
Cc1noc(C(=O)Nc2ccc3c(c2)OCO3)c1Cl,8,3,2,1,6.7*,1,0,5
CC(C)C[C@@H]1COc2cc(Br)ccc2S(=O)(=O)N1Cc1cn(Cc2ccccc2)nn1,1,0,·,-5,-1,-1,·,·
CCOc1ccc(N=NC2C(=O)N(C(N)=S)N=C2C)cc1 (configuration not stated),8,3,4,3,6.6*,0.9*,1,5
N#Cc1ccsc1NC(=O)CSc1nnnn1-c1ccc(O)cc1,5,0,1,1,7.4*,0,0,5
O=C(NC1CCCCN(Cc2cccc(F)c2)C1=O)c1cccc(F)c1 (configuration not stated),-2,-1,·,-1,-1,-2,·,·
COc1ccc(NC(=O)C(c2ccccn2)N(C(C)=O)c2ccc(C)cc2)cc1 (configuration not stated),4,1,-1,-1,10*,1.6*,0,4
O=C(NC(=S)Nc1ccccc1N1CCCC1)c1ccc(F)cc1,6,0,0,-3,9.1*,0,0,3
CCc1c(C)nc(SCC(N)=O)c(C#N)c1C,1,0,0,-1,-2,-1,·,·
Cc1ccc(C2c3[nH]c4ccccc4c3C[C@H]3C(=O)N(c4ccccc4C(=O)N4CCC(C(=O)O)CC4)C(=O)N23)cc1 (some centres not stated),4,3,4,2,9.6*,0,0,3
